Bioassay records deposited in PubChem by National Center for Advancing Translational Sciences (NCATS).
An excerpt weighted towards active compounds, which were near 1% of everything screened.
RXFP1 antag – antagonists of human relaxin receptor RXFP1 | activity change, negative = inhibition, % at 57.5 µM | 0.59% of 350,000 active | HEK293-RXFP1, relaxin-stimulated cAMP HTRF, 30 min; active compounds read low;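 active means activity change of -60% or lower, but not beyond a set lower limit; inconclusive means change between -60% and -40%, or beyond the set limit; inactive means change above -40%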
gsp antag – antagonizes gsp, the McCune-Albright syndrome mutation; Potency, µM (doses to about 76.9 µM), most hits filed as inhibitors; gsp-mutant cells, cAMP HTRF, 30 min; 0.4% of 340,000 active; calls by dose curve; cell line not stated here;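 further: intracellular cAMP measured with PDE inhibitor Ro 20-1724 present during compound exposure; nearly all actives have a fitted effect of over 65% in size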
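Cells in G418 medium, seeded 16-24 h, 37C; buffer exchange to DPBS + 1 mM CaCl2, 0.5 mM MgCl2, 0.05% BSA; cpds in DMSO + […] (300 uM stock), 30 min 37C; HTRF cAMP detection.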
RXFP1 agonist – agonists of human relaxin receptor RXFP1; HEK293T-RXFP1 cAMP TR-FRET, 30 min; response scale: percent of porcine relaxin response, buffer zero; Potency, µM (titrated, usually from 57.5 µM), usual class: activators; Q9HBX9; 0.3% of 370,000 active; active means well fitted activation curve with a large enough effect; inconclusive means small, poorly fitted or top-dose-only effect; further: nearly all actives have a fitted effect of over 60% in size
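Agonist response is measured as cAMP accumulation in an RXFP1-transfected HEK293T line under PDE4 inhibition. Values are scaled between buffer-only and 29 nM porcine relaxin, and EC50s come from standard Hill equation fits.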
gsp agonist – activates gsp, the McCune-Albright syndrome mutation; gsp mutant cells, cAMP HTRF, 30 min; Potency, µM (top dose mostly 76.9 µM), most hits filed as activators; 0.13% of 340,000 active; AID 624287; active means well fitted activation curve with a large enough effect; inconclusive means small, poorly fitted or top-dose-only effect, or another doubt; inactive means no such curve, though single readings can be large or run the other way; cell line not stated here;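 further: phosphodiesterase inhibitor Ro 20-1724 added with compounds to block cAMP breakdown; nearly all actives have a fitted effect of over 60% in size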
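Cells in DMEM/10% FBS with G418 were pretreated with compounds in DMSO plus […] (300 uM stock) for 30 min at 37C. cAMP was measured by HTRF (cAMP-d2 plus anti-cAMP antibody-K) after 30 min at room temperature.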
TSHR antag – blocks TSH signaling through the human TSH receptor; P16473; TSHR-expressing cells, TSH-stimulated cAMP HTRF, 2 h; active compounds read low; 0.2% of 330,000 active; activity change, negative = inhibition, % at 11.5 µM; AID 504810;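 active means activity change below a set negative limit, meaning inhibition stronger than a set level, cut at about -70% in these data; inconclusive means activity change between two set negative limits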
Target sequence (P16473 whole entry, looked up): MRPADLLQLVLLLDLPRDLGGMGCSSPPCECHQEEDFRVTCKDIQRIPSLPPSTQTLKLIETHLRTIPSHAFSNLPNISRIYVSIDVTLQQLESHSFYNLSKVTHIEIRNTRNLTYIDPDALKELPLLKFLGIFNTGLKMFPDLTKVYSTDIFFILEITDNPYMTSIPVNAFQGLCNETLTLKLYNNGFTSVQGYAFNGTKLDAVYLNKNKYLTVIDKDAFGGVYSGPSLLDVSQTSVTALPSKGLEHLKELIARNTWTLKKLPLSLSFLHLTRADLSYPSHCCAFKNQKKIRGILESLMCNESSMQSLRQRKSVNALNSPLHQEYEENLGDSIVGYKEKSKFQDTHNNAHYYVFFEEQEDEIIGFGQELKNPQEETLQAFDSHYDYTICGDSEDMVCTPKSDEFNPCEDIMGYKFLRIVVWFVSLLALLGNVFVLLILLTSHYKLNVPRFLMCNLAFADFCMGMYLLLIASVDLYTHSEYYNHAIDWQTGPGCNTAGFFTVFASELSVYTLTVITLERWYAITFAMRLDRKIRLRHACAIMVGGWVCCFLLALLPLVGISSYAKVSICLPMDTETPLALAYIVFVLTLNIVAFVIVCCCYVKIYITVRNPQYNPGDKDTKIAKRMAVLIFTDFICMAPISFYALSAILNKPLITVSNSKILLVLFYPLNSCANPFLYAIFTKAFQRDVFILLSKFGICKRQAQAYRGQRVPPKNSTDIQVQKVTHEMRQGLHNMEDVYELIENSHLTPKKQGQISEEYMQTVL
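Cell-based HTRF cAMP assay; TSHR cells + compound, TSH EC80 (4nM final), 2 h, 37 deg C. Lysis with anti-cAMP cryptate and cAMP-d2, 30 min RT, read 665/620 nm.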
Numbers stand for hits; - = inactive; ? = inconclusive; . = not tested or not shown; [ ] = another dose, or the depositor's remark.

SMILES	RXFP1 antag	gsp antag	RXFP1 agonist	gsp agonist	TSHR antag
C/C(=N\O)[C@@H](C)NCC(C)(C)CN[C@H](C)/C(C)=N/O	-	.	.	.	.
CCOC(=O)N1CCN(C(=O)CCc2ccccc2)CC1	-	-	-	-	-128
O=C(NCc1ccc2c(c1)CCN2C(=O)c1ccncc1)c1cccc(Cl)c1	-	.	-	.	.
CN(C(=O)c1cc2c(=O)n3ccccc3nc2n1C)C1CCCCC1	-	-	?	?	-
O=C(COC(=O)COc1ccc(Cl)cc1)NCCNC(=O)COC(=O)COc1ccc(Cl)cc1	-72	-	-	-[15.4 µM]	-
C=CC(=O)N1C/C(=C/c2ccccc2)C(=O)/C(=C\c2ccccc2)C1	-116	-	.	-	.
Oc1ccc(Nc2nc(-c3ccccc3)nc3ccccc23)cc1	-76.6	-	-	-[15.4 µM]	-
Cc1cc(C)c2sc(N(CCCN(C)C)C(=O)COc3ccc(Cl)cc3)nc2c1	-72	-	-	-[15.4 µM]	-
Cc1c(Cl)cccc1NC(=O)CSc1nc(=O)n(CCN2CCOCC2)c2c1CCC2	-	.	-	.	.
O=C(COC(=O)COc1ccc(Cl)cc1)NCCCc1ccccc1	-	-	.	-[15.4 µM]	-
CCC1Sc2ccc(S(=O)(=O)CCC(=O)Nc3ccccc3Cl)cc2NC1=O (stereo not drawn)	-	-	-	-	-131.3
CC(C)n1nc(-c2cc3cc(O)ccc3[nH]2)c2c(N)ncnc21	-	.	.	.	.
O=C(NCCc1ccccc1)c1cc2ccccc2oc1=O	-	-	-	-	-118
CCN1C(=O)C2(C(C(=O)c3ccc(C)o3)=C(O)C(=O)N2CCCN2CCOCC2)c2ccccc21 (stereo not drawn)	-	-	-	-	.
O=C(C1=C(O)C(=O)N(CCN2CCOCC2)C1c1ccc(Cl)cc1)c1cc2ccccc2o1 (stereo not drawn)	-	-	?	?	-
O=C(Cc1c(F)c(F)c(F)c(F)c1F)Nc1nc(-c2ccccc2)cs1	-65.3	-	-	-[15.4 µM]	-
CCCCC/C=C/C/C=C/CCCCCCCC(=O)NC(C)c1ccccc1 (stereo not drawn)	-	.	.	.	.
CN(C(=O)c1cc(S(=O)(=O)N2CCc3ccccc32)cn1C)C1CCCCC1	-103	-	-	-	-
COc1ccc(NC(=O)Nc2ccc3c(c2)N(C)C(=O)CS3)cc1OC	.	-	-	-	-
O=C(O)CC/C(=C/c1cccc(NC(=O)c2ccccc2Cl)c1)c1nc2ccccc2s1	-	?	.	-	.
Cc1ccc2[nH]cc(C(c3ccccc3)c3cccs3)c2c1 (stereo not drawn)	-72.0	.	-	.	.
C=CCc1cc(Cl)ccc1OCCNCCOC	-81	-	-	-[15.4 µM]	-
COC(=O)C1C(=O)c2c([nH]c(C(=O)OC3CCCC3C)c2C)CC1C (stereo not drawn)	-62.7	-	-	-	-
CCc1ccc(C(=O)c2cn(CC(=O)Nc3cccc(OC)c3)c3ccc(OC)cc3c2=O)cc1	-	.	-	.	-
O=S(=O)(c1cccc(-c2cn3cccnc3n2)c1)N1CCOCC1	-	-	?	18µM	-
SMILES	RXFP1 antag	gsp antag	RXFP1 agonist	gsp agonist	TSHR antag
COc1ccccc1N1CCN(c2ccc(-c3nc(-c4ccccc4)no3)cc2[N+](=O)[O-])CC1	.	.	-	.	.
CCN(C(=O)CSc1nc(C)nc2sc(C)c(C)c12)c1ccc(F)cc1	-	-	-	?	-
COCCCNCCOCCOc1ccc(Cl)cc1C(C)(C)C	-64	-	-	-	-
COc1ccc(-c2csc(NC(=O)CN3C(=O)CCC3=O)n2)cc1	-	-	-	-	-
Cn1nc(-c2ccc(OCC(=O)Nc3ccccc3)cc2)c2ccccc2c1=O	-	?	-	-	-
C=CC(=O)N1C/C(=C/c2ccc(Cl)cc2)C(=O)/C(=C\c2ccc(Cl)cc2)C1	-67	-	.	-	.
Cc1cc(/C=N\NC(=O)COc2cccc3cccnc23)c(C)n1-c1ccc(Br)cc1	-	-	-	?	-
CCOC(=O)c1cnc(-n2nc(C)cc2C)nc1Nc1ccc(C)cc1	-	-	-	-	-
CCOc1cc(-c2ccc(OC(=O)c3ccc(OC)cc3)c(OC)c2)cc(=O)c2c(C)oc(C)c12	-	.	-	.	.
Cc1nnc(SCCn2c(N3CCC(Cc4ccccc4)CC3)nc3c2c(=O)[nH]c(=O)n3C)s1	-	-	-	-[15.4 µM]	-
OC[C@H]1O[C@H](O[C@]2(CCl)O[C@H](CCl)[C@@H](O)[C@@H]2O)[C@H](O)[C@@H](O)[C@H]1Cl	-	.	.	.	.
CCCCOc1ccc(C2c3c(oc4ccc(C)cc4c3=O)C(=O)N2CCCN(C)C)cc1OCC (stereo not drawn)	-	.	-	.	.
O=C(O)c1ccccc1NN=Cc1ccccc1	?	25.1µM	.	-	.
Cc1ccc(C(=O)NNc2cc(N3CCCC3)nc(N3CCCC3)n2)cc1	-62.3	-	-	-	-
CCOCCn1ccc2c(OCC(=O)Nc3cc(OC)ccc3OC)cccc2c1=O	-	16µM	-	-[15.4 µM]	-
CCOC(=O)CNC(=S)N(Cc1ccco1)Cc1ccccc1Cl	-	39.8µM	-	-	-
COc1ccc(NC(=O)Cc2c[nH]c3ccccc23)cc1S(=O)(=O)N1CCCCC1	-	-	-	-	-74.8
COc1cc(OC)c(NC2(c3ccccc3)C(=O)c3ccccc3C2=O)cc1Cl	.	.	-	.	.
COc1ccc(NC(=O)Nc2nnc(-c3ccncc3)s2)cc1	-	35.5µM	-	-	-
CNC(=O)c1ccccc1Sc1ccc2c(/C=C/c3ccccn3)n[nH]c2c1	-	.	.	.	.
C=CCN(c1ccccc1)S(=O)(=O)c1ccc2c(c1)oc(=O)n2C	-77	-	-	-	-
NC(=O)c1ccc(NC(=O)CN2CCN(S(=O)(=O)c3ccc4c(c3)OCCO4)CC2)cc1	-	50µM	-	-	-
Cc1coc2ccccc2c1=O	-	.	.	.	.
CC[C@H](C)NC(=O)CCCCCn1c(=S)[nH]c2c([nH]c3ccc(OC)cc32)c1=O	-80	-	-	-	-
COc1ccc(NC(=O)Nc2ccc3c(c2)N(C)C(=O)CS3)cc1Cl	?	50.1µM	-	-	-
CC(C)Oc1ccc(Br)cc1/C=N\NC(N)=S	-64.7	-	-	?	-
CCCCCCn1c(=O)c2c(ncn2C)n(C)c1=O	-	.	.	.	.
Cc1ccccc1-c1cc(C(=O)Nc2sc(C(=O)OC(C)C)c(C)c2C#N)c2ccccc2n1	-65	11µM	-	-	-
